# A selection: hits, their analogues and other compounds. The true share with any hit is near 12%.
# RORgamma inh: ROR gamma (mouse) transcription inhibition; P51450; Drosophila S2 Gal4-RORgamma UAS-luciferase reporter, 20 h; Potency, µM (highest dose often 53.6 µM), without a hit: at the highest dose activity change, negative = inhibition, usual class: inhibitors; 310,000 tested, 5.4% active; AID 2551; note: nearly all actives have a fitted effect of over 60% in size
#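 Read-out: Photinus luciferase luminescence; inhibitors lower reporter signal. Insect Schneider cells with Gal4-ROR gamma fusion under metallothionein promoter, UAS reporter; 700 uM final copper sulfate induction, 20 hr, ambient temperature.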
# Sfp inh: inhibitors of Bacillus subtilis Sfp phosphopantetheinyl transferase | Q9F4F7 | Biochemical Sfp PPTase activity, qHTS | Potency, µM, inactives show largest response in the series, negative = inhibition, actives largely listed as inhibitors | 310,000 tested, 3.5% active | AID 1490;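 note: the enzyme is Sfp with the accession as filed and its product quenches rhodamine fluorescence; 0% = enzyme reaction without inhibitor and -100% = no enzyme wells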
#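 Compounds were incubated with enzyme (final 15 nM) for 15 min at room temperature before substrate addition started the reaction. Fluorescence at 525 nm excitation, 598 nm emission was recorded immediately and after 30 minutes.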
# ALDH1A1 block: blocks purified human ALDH1A1 activity; P00352; Purified ALDH1A1, NADH fluorescence, propionaldehyde substrate; Potency, µM (highest dose often 75.3 µM), for the others: at the top dose activity, negative = inhibition, usual class: inhibitors; 220,000 tested, 7.3% active; AID 1030; active = well fitted inhibition curve with a large enough effect, not every such curve was filed as active; inconclusive = small, poorly fitted or top-dose-only effect, or another doubt; inactive = no such curve, though single readings can be large or run the other way;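 note: plate controls were no enzyme wells and a reference inhibitor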
# Target sequence (P00352 whole entry, looked up): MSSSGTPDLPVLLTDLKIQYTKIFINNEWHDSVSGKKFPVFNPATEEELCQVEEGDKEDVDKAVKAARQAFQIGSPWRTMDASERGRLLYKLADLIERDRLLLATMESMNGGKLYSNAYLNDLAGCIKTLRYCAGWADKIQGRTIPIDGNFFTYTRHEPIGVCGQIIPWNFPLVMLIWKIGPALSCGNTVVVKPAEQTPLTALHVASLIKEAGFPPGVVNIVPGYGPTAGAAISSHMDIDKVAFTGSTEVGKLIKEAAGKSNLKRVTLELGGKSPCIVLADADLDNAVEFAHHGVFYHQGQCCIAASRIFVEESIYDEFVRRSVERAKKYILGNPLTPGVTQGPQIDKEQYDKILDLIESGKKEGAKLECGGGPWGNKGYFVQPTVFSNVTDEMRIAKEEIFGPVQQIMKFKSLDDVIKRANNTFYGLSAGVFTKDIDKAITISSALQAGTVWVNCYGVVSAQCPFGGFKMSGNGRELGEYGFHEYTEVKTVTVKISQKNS
# Gal4-VP16 FLuc: inhibits Gal4-VP16 luciferase reporter, ROR gamma counter-screen; Drosophila S2 Gal4-VP16 UAS-luciferase, luminescence, 20 h; 310,000 tested, 3.5% active; Potency, µM (series often up to 53.6 µM), for the others: at the top dose activity, negative = inhibition, most hits filed as inhibitors;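 note: Gal4-VP16 expression switched on by copper sulfate through the metallothionein promoter; nearly all actives have a fitted effect of over 50% in size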
# PLK1 PBD inh: PLK1 (human) polo-box domain binding inhibition. AID 720504. Plk1 PBD binding of FITC phosphopeptide, fluorescence polarization. P53350. 360,000 tested, 2.8% active. Potency, µM, for the others: max response, negative = inhibition, most hits filed as inhibitors; note: series mostly up to about 57 µM; nearly all actives have a fitted effect of over 65% in size
# An asterisk follows results filed as active; ? = inconclusive; . = no result shown; ! = a repeat was not active; [ ] = another dose, or the depositor's remark. Unless noted, calls come from the whole dose curve; as a rule, active = well fitted curve in the direction sought with a large enough effect; inconclusive = small, poorly fitted or top-dose-only effect, or another doubt; inactive = no such curve, though single readings can be large; an effect the other way counts as inactive or inconclusive. Unless noted, % is set by controls: 0 for no effect and ±100 for the full control effect; potency is the fitted concentration of half-maximal effect.
SMILES,RORgamma inh,Sfp inh,ALDH1A1 block,Gal4-VP16 FLuc,PLK1 PBD inh
CCCCCc1ccc2cc(C#N)ccc2n1,.,.,.,.,-2%
Cc1noc(NC(=O)c2ccccc2Cl)c1C#N,34%,13%,12%,?,-9%
Cc1cc(C)c(S(=O)(=O)NCCSCc2ccco2)c(C)c1,.,.,.,.,-23%
Cn1cccc1C(=O)OCC(=O)N1CCN(c2ccccc2)CC1,.,.,.,.,3%
CC(C)NC[C@@H](O)COc1ccc(COCCOC(C)C)cc1,15%,21%,-4%,6%,.
O=C1c2ccccc2C(=O)C1c1ccc(Cl)cc1,0%,17%,.,12%,1%
O=c1[nH]c2cc3c(cc2cc1CN(Cc1ccc2c(c1)OCO2)Cc1nnnn1CC1CCCO1)OCO3 (stereo not given),28%,-2%,?,-2%,-6%
O=S(=O)(NCc1ccco1)c1cccc(S(=O)(=O)N2CCOCC2)c1,7%,5%,-10%,-3%,-6%
C/C(=C\c1ccc(Cl)cc1)C(C)(C)C(=O)O,.,.,-11%[13.5 µM],.,.
COc1ccc(OCCn2ccnc2)cc1,-1%,?,.,-11%,2%
COc1cccc(Nc2ncc3nc(-c4cccs4)c(=O)n(C[C@H]4CCCO4)c3n2)c1,?,-3%,-1%,-15%,.
Cc1cc(C)n(-c2ccc(C(=O)Nc3ccc(S(=O)(=O)NCc4ccco4)cc3)cc2)n1,?,11%,11%,16µM*,-10%
COC(=O)CSc1nc(C)c(C(C)=O)cc1C#N,-40%,-2%,-1%,21%,-7%
COCCNC(=O)[C@H](C)[C@H]1C[C@]1(C)[C@H](NC(=O)OCc1ccccc1)c1ccccc1,?,-2%,28µM*!,1%,-1%
Cc1cc(C)n(-c2ccc(C(=O)Nc3cccc(S(=O)(=O)N(C)C)c3)cc2)n1,?,9%,-6%,7.1µM*,4%
COC(=O)c1ccc(C(NC(=O)OCc2ccccc2)/C(=C/[C@@H](C)C(=O)N(C)Cc2ccccc2)c2cccnc2)cc1 (stereo not given in full),35%,22%,-1%,-12%,.
Cc1ccc(OCC(=O)Nn2c(C)nc3ccccc3c2=O)c(C(C)C)c1,-19%,12%,?,22µM*,-8%
COc1ccc(C2=NOC(C(=O)NCc3ccccn3)C2)cc1 (stereo not given),5%,14%,3%,7%,27µM*
COCCCNC(=S)N/N=C/c1ccc(N(C)C)cc1,2.8µM*,-2%,?,7.1µM*,-17%
Nc1ccc(N2CCN(C(=O)c3cccs3)CC2)cc1,18%,-15%,?,13%,1%
Cn1c(SCC(=O)N2CCc3ccccc32)nc2cccnc21,40%,11%,2%,3%,24µM*
O=C(CCOc1ccccc1)N1CCN(c2ccc(O)cc2)CC1,24%,50µM*,.,6%,2%
C[C@@H]1CN(S(=O)C(C)(C)C)[C@H](CCO)/C1=C\CCO (stereo not given in full),.,.,.,.,0%
CCOC(=O)c1c(C)[nH]c(C(=O)N/N=C/c2cc([N+](=O)[O-])ccc2O)c1C,2.2µM*,-3%,.,?,-3%
CC(C(=O)NC1C(=O)N2C(C(=O)O)=C(CSc3nnnn3C)CSC12)n1cc(Cl)cn1 (stereo not given),6%,40µM*,-15%,6%,-17%
SMILES,RORgamma inh,Sfp inh,ALDH1A1 block,Gal4-VP16 FLuc,PLK1 PBD inh
COC(=O)c1sc(NC(=O)c2ccco2)c(C#N)c1C,7%,40µM*,.,1%,24µM*
COc1cc(/C=C2/C(=O)NN(c3cccc(C)c3)C2=O)ccc1OC(=O)c1ccco1,?,45µM*,3.2µM*,?,3µM*
O=C(/C=C/c1ccc(F)cc1)NC(=S)N1CCCCC1c1cccnc1 (stereo not given),5µM*,50µM*,.,?,?
CC1CCCCN1C(=O)Cn1c(=O)oc2cc(S(=O)(=O)N3CCCC3)ccc21 (stereo not given),2.5µM*,26%,.,-3%,-3%
CN(C)S(=O)(=O)c1cccc(NC(=O)c2ccc(Sc3nncn3C)c([N+](=O)[O-])c2)c1,?,-13%,0.56µM*,4%,-4%
CC12CCC3c4ccc(OCc5ccccc5)cc4CCC3C1CC(O)C2O (stereo not given),22%,-36%,-15%,-9%,.
CCOC(=O)C1=C(C)OC(N)=C(C#N)C1c1ccc(O)c(OC)c1 (stereo not given),-21%,14%,8%,6%,-21%
Cc1cc(C(=O)N/N=C/c2c3ccccc3cc3ccccc23)n[nH]1,-12%,13%,.,-5%,-10%
C/C=C/C(=O)C[C@H]1CC[C@@H](C)[C@@H](CCO)O1,30%,-1%,?,-9%,.
CC(=O)Nc1cccc(NC(=O)C(=O)c2cn(CC(=O)N3CCCC3)c3ccccc23)c1,.,.,.,.,-8%
CC(=O)N(CCCN1CCOCC1)Cc1ccncc1,-5%,6%,1%,9%,30µM*
CNC(=S)N/N=C1\C(=O)c2cccc3cccc1c23,0.5µM*,-11%,?,2.5µM*,-11%
CC(C)(CC(=O)O)CC(=O)NNc1ncccc1C#N,-9%,21%,.,1%,0%
COc1cccc(NC(=S)N2CCN(C(c3ccccc3)c3ccccc3)CC2)c1,4.5µM*,1%,-13%,8.9µM*,-5%
CCOC(=O)N1CCN(S(=O)(=O)c2ccc([N+](=O)[O-])cc2)CC1,5%,19%,-3%,-2%,1%
O=c1n(Cc2ccccc2)c(O)c2n1Cc1ccccc1N=C2c1ccccc1,.,.,.,.,-4%
COC(=O)c1cc(NC(=O)c2ccccc2)c(=O)oc1C,-2%,-11%,?,20%,?
COC(=O)[C@]12CCCCC=C1N(Cc1ccc(Cl)cc1Cl)C(=O)[C@H](CC(=O)NCCCCc1ccccc1)C2,.,.,.,.,3%
CCC(C)NC(=O)CSc1nnc(-c2cc(-c3ccc(C)cc3)nc3ccccc23)n1N (stereo not given),40%,17%,?,11%,2%
CCCOc1ccc(N2C(=O)CC(N(CCc3ccc(OC)c(OC)c3)C(=O)c3ccccc3)C2=O)cc1 (stereo not given),-3%,-10%,.,2%,-7%
Cc1ccc(C)c2[nH]c(=O)c(CN(Cc3cccs3)C(=S)NCc3ccco3)cc12,-20%,-17%,25µM*,0%,-5%
Cn1c(=O)c2c(O)c(Cc3ccccc3)c(=O)[nH]c2n(C)c1=O,1%,4%,14µM*,-6%,0%
CC(C)OCCCNC(=O)C1CCC(CNS(=O)(=O)c2ccc(Cl)cc2)CC1 (stereo not given),-5%,11%,?,-3%,-7%
C=CCNC(=S)NN(c1ccccc1)c1ccccc1,2µM*,21%,7%,6.3µM*,-3%
OC1(CNCc2cn[nH]c2-c2cc3ccccc3o2)CCCCC1,-4%,20%,2%,0%,-4%
COC(=O)NC(/C(C(=O)OC)=C(\C)NCc1ccccc1)c1ccco1 (stereo not given),15%[10 µM],5%,18%[13.5 µM],-10%[10 µM],.
